In PMC12136788:
Substitutions are numbered along the chain they refer to. The full ranking holds about 5,800 sequences; the median of “enrichment r” is about 0.68, and the highest 2% start at about 11. What follows is part of a selection rich in the highest values, with near analogues and random picks from the rest.

T1: UNK ZnF1-6 (called full-length) (human, UniProt Q9C0B0 30-357)
T1 sequence: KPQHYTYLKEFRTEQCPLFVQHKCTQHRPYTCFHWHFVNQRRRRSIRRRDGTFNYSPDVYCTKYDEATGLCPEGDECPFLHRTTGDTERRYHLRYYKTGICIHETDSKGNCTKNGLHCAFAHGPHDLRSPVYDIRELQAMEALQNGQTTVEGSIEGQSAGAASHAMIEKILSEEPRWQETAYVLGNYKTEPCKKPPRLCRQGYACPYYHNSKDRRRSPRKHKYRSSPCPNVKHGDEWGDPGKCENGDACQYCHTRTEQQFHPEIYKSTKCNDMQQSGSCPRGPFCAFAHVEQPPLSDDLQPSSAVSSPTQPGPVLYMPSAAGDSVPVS

B1: ENSG00000070961:be:win_4601|3pUTR|ENSG00000070961|bound_else_gene|NA|bound_elsewhere_windowed (ssRNA)
RNA: GGGAGUUCUACAGUCCGACGAUCUCAGACUAUCAAACUACAAGAGAACCUUAGUCUUUUUUGUUUUUGUCUAAACAUGUUAGUUUAGUGAUGUCUUGGUGAACUGUGAGUGAACUGUAUUGAUUUUUCUAAUCUUUAGAGACCCAACAGAGGAUUGAGCAUCA
B2: ENSG00000157823:stop:overlap|stop_codon|ENSG00000157823|stop_codon|NA|stop_codon (ssRNA)
RNA: GGGAGUUCUACAGUCCGACGAUCUCCGCUUCUACCAGCGUUUCAAGAAAUUCAACAGCAGAUUGUUCGAGAGACUUUCCAUCUAGUCCUCAAGCGGGAUGACAACAUCUGUAACUUCUUGGAGGGUGGAAGUUUGAUUGGUGGCAACAGAGGAUUGAGCAUCA
B3: chr13:42321371:42321394:+|3pUTR|ENSG00000023516|msi1_unk|FALSE|overlapping (ssRNA)
RNA: GGGAGUUCUACAGUCCGACGAUCUUCUGUUUAUGGUGUAAUCAUUCUGAGGUGAGGCUUUUCUUAUUUCCUUUGCAUUUUGCUAGAGCUGUGCUGAGUUCAGCAUUUGCUUAUUUAACCACUACAUAAUGACAGACCAGUUAUCAACAGAGGAUUGAGCAUCA
B4: chr8:23844609:23844711:-|3pUTR|ENSG00000159167|msi1|FALSE|unique (ssRNA)
RNA: GGGAGUUCUACAGUCCGACGAUCUUUAGGGGUGUUGACACACCAGUUUUGAGUGUACUGUGCCUGGUUUGAUUUUUUUAAAGUAGUUCCUAUUUUCUAUCCCCCUUAAAGAAAAUUGCAUGAAACUAGGCUUCUGUAAUCAAUCAACAGAGGAUUGAGCAUCA
B5: chr7:7573188:7573293:+|CDS|ENSG00000164654|unk|total|mutant (ssRNA)
RNA: GGGAGUUCUACAGUCCGACGAUCCCAUAUUUCCACGAUCGUGUUGCUUCCUUCUAUGAAGGUCAGGUUGCAAUAUGGGAUCUCCGAAAAUUUGAGAAGCCAGUUUUGACAUUGACUGAGCAACCAAAACCCUUAACAAAAGUACAACAGAGGAUUGAGCAUCA
B6: chr1:68475836:68475940:-|3pUTR|ENSG00000024526|unk|total|mutant (ssRNA)
RNA: GGGAGUUCUACAGUCCGACGAUCAUGCCCAGGGCCUAACUUACACUAAUUAAAUCUGAAUUUUGGGGAUGUUGUACCGGGAUCCGUAUUUUUUUUAAUCCCGGUGAUUCCAAUAUUCAGCCAACUGUGAGAAUCAAUGGCCUACAACAGAGGAUUGAGCAUCA
B7: chrX:135156539:135157311:-|three_prime_utr|ENSG00000169551|control|control|control (ssRNA)
RNA: GGGAGUUCUACAGUCCGACGAUCUUUAUUCUGUUUAUCUUUCCUUUUAUGAGCAGUAAAGGGGCUGGUUUAACUUAAAAGGUUAGCUUAGUAAGCCUAAAUAGUAUUUUAUAUAUGACUUUUCUGGCAAAUCUAAUUGAGACACAACAGAGGAUUGAGCAUCA
B8: chr2:65312585:65312700:-|3pUTR|ENSG00000198369|unk|FALSE|unique (ssRNA)
RNA: GGGAGUUCUACAGUCCGACGAUCUGGACCAGGGCUAGAAUGGGGAUUUCAGGUUUCUAUGAGCCUCCCCAUUACCCCUAAAGUAGAACAUUUUUUAAAUUGUGUUGCCACCACUUCUAAAAAUUUAGCAAUAUUAGAAUAGGACAACAGAGGAUUGAGCAUCA
B9: chr18:2804133:2804242:+|3pUTR|ENSG00000101596|unk|FALSE|unique (ssRNA)
RNA: GGGAGUUCUACAGUCCGACGAUCGGUUAAAGAGAAAUGACUUUUUAGGAACUAGACUUGAACGUAUAAUUAAUAUGUGGAACUAGUUUGCUUUUAUAAUUCAUUGUAUCAAGAAGGAGUCAUGUUUUAAAUCCAAGGCAUUGACAACAGAGGAUUGAGCAUCA
B10: chr1:68475836:68475940:-|3pUTR|ENSG00000024526|unk|FALSE|unique (ssRNA)
RNA: B6 RNA with C76U, C77A, C83U, C84A, C100U, C101A
B11: chr7:157269180:157269282:+|3pUTR|ENSG00000009335|unk|FALSE|unique (ssRNA)
RNA: GGGAGUUCUACAGUCCGACGAUCAUUUUAGGUUGUUUUAUGUUGAAUGUUCUAUAUCUUAUUAGUUAAUUUGUAUAUUUUAUUAGUAUUUUGGAAAUAGCAUAUCUGAGACUGAAGAGAAAUUGACAAUUCACUUAUUUGUGGCAACAGAGGAUUGAGCAUCA
B12: chr19:34469546:34469571:+|3pUTR|ENSG00000126261|msi1_unk|FALSE|overlapping (ssRNA)
RNA: GGGAGUUCUACAGUCCGACGAUCGUUGCCUUUUUAAUGUAAAUACCCGUAGGUAUCAUUAAUAGUUUCAAAAUAUUGUGGUUUAGUAAAGUUGAUACCUGGUUAUAAAUAUUAUGCCUUUAUUUUUGGCUAGAAGAAGAAUUACAACAGAGGAUUGAGCAUCA
B13: chr7:157269180:157269282:+|3pUTR|ENSG00000009335|unk|total|mutant (ssRNA)
RNA: B11 RNA with U28C, A29C, U62C, A63C, U83C, A84C, U97C, A98C
B14: chr17:29548703:29548809:+|3pUTR|ENSG00000160551|unk|FALSE|bound_elsewhere (ssRNA)
RNA: GGGAGUUCUACAGUCCGACGAUCAGCACUUGUGAGUGAAAAAUCAUGUAAUUAUCUGUAAAUAUGUAGCUAACAAAUUGACCUAGUUUCUGUAUUUUUUUGUUUUUGUACUAAAGUUUAUAGGUCUGUGCCAGCUAGAGAGAACAACAGAGGAUUGAGCAUCA
B15: chr15:67202635:67202736:-|3pUTR|ENSG00000103591|msi1|FALSE|unique (ssRNA)
RNA: GGGAGUUCUACAGUCCGACGAUCUGCCAAAAUUGCCCUUAUCAUGUUGGCUGCCUGACUUGUUUAUAGGGUCCCCUUAAUUUUAGUUUUUAGUAGGAGGUUAAGGAGAAAUCUUUUUUUUCCUCAGUAUAUUGUAAGAGAGUGCAACAGAGGAUUGAGCAUCA

What follows are binders tested against T1, UNK ZnF1-6 (called full-length) (assay: nsRBNS (natural sequence RNA bind-n-seq); RBNS binding buffer (assumed for nsRBNS): 25 mM Tris pH 7.5, 150 mM KCl, 3 mM MgCl2, 0.01% Triton X-100, 500 ug/ml BSA, 20 U/ml SUPERase-In, 4 C; UNK is unkempt and MSI1 is Musashi-1; names of the RNAs are library labels; protein concentration not given here; high values mean tight binding).

| Binder | binding signal |
| --- | --- |
| B1 | 2.66 enrichment R |
| B2 | 0.633 enrichment R |
| B3 | 0.605 enrichment R |
| B4 | 0.924 enrichment R |
| B5 | 0.291 enrichment R |
| B6 | 0.698 enrichment R |
| B7 | 1.68 enrichment R |
| B8 | 13.9 enrichment R |
| B9 | 0.789 enrichment R |
| B10 | 11.6 enrichment R |
| B11 | 19.7 enrichment R |
| B12 | 9.94 enrichment R |
| B13 | 0.843 enrichment R |
| B14 | 6.33 enrichment R |
| B15 | 15.9 enrichment R |
